“And” between values parts separate entries of the source, which are not always exact repeats. Equal values may be shown once. About 2,100 (0.66%) of roughly 320,000 compounds were called active. Another 53% or so got no clear call; they are omitted. Calls follow the shape of the dose curve; as a rule, active = well fitted inhibition curve with a large enough effect in the signal ratio, with a control signal flat (not every such curve was filed as active); inconclusive = small, poorly fitted or top-dose-only effect, or effect the other way, or a change in a side signal; inactive = flat fitted curve, though single readings scatter; the % refers to the signal ratio. Shown is part of a subset that was picked to be rich in actives.
test: qHTS Assay for Lipid Storage Modulators in Drosophila S3 Cells; conditions: BODIPY lipid droplet fluorescence, 18-24 h, cells fed with added oleic acid; cell number change: measured here: cell count max response; series mostly up to 46.1 µM; lipid storage change, negative = inhibition: at the top concentration;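 as to cell number change: cells counted by Cell Tracker Red CMTPX staining in the red channel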; as to lipid storage change, negative = inhibition: % is scaled to controls: 0 for no effect and ±100 for the full control effect
Method in brief: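 Laser-scanning cytometry quantifies lipid droplet accumulation (500–530 nm total intensity; droplet/cell object ratio) in oleic acid-fed (400 uM added) Drosophila S3 cells treated with a concentration series. 20 uM Triacsin C defined 100% inhibition.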
Potency is read from the fitted curve at half-maximal effect.

**Q.** For Cc1cc(F)c(F)c(C(=O)N2C(C)CCCC2C)c1Cl (stereo unspecified), which “lipid storage change, negative = inhibition” value is on record?
**A.** Its value is -11.4% (inactive).

**Q.** And the cell number change?
**A.** Its cell number change is 0.056%.

**Q.** With CC(C)CNC(=O)CN1C(=O)NC2(CCCc3ccccc32)C1=O (stereo unspecified) as the compound, how does the “lipid storage change, negative = inhibition” value read?
**A.** Its value is -4.01% (inactive).

**Q.** And the cell number change?
**A.** The cell number change was 7.92%.

**Q.** What does the source list for O=C(NCc1ccccc1)C1C2C=CC3(CN(Cc4cccnc4)C(=O)C13)O2 (stereo unspecified)?
**A.** lipid storage change, negative = inhibition: -17.4% (inactive); cell number change: -20%

**Q.** What does the source list for COc1cccc2c1OC1(C)CC2NC(=O)N1c1cccc(C(=O)N2CCN(c3ccccc3)CC2)c1 (stereo unspecified)?
**A.** lipid storage change, negative = inhibition: 0.139% (inactive); cell number change: 3.44%

**Q.** What does the source list for O=C(NCc1ccccc1Cl)c1cccc(C(F)(F)F)c1?
**A.** outcome: inactive; cell number change: -20.2%

**Q.** Which results are given for Cc1cc(NC(=O)C(C)SCC(=O)Nc2nc3c(F)cc(F)cc3s2)no1 (stereo unspecified)?
**A.** lipid storage change, negative = inhibition: -0.525% (inactive); cell number change: -16.6%

**Q.** For COc1ccc(/C=C2\SC(=S)N(CCCC(=O)N3CCCCC3CCO)C2=O)cc1 (stereo unspecified), which “outcome” value is on record?
**A.** Its value is “inactive”.

**Q.** What about the cell number change of the same compound?
**A.** The cell number change was -3.77%.

**Q.** With CCC(O)(CC)C(=O)NN(C(=O)CCl)c1ccccc1 as the compound, how does the Potency read?
**A.** Its Potency is 20.6 µM (active).

**Q.** What about the cell number change of the same compound?
**A.** The cell number change was -5.65%.

**Q.** With CCOC(=O)C1=C(CS(=O)(=O)c2ccccc2)NC(=O)NC1c1cccc(OC)c1 (stereo unspecified) as the compound, how does the “lipid storage change, negative = inhibition” value read?
**A.** Its value is 8.29% (inactive).

**Q.** What about the cell number change of the same compound?
**A.** Its cell number change is 15.2%.

**Q.** With CCCCC(=O)Nc1ccc(C(=O)N2CCN(C)CC2)cc1 as the compound, how does the “lipid storage change, negative = inhibition” value read?
**A.** Its value is 13.2% (inactive).

**Q.** For CCc1cc(C(=O)N2CCN(S(=O)(=O)c3ccc(Cl)cc3)CC2)sc1C, which Potency is on record?
**A.** Its Potency is 11.6 µM (active).

**Q.** What about the cell number change of the same compound?
**A.** The cell number change was 6.97%.

**Q.** What does the source list for CCc1cc(C(=O)OC)c(NC(=O)CC2Nc3cc(C)c(C)cc3NC2=O)s1 (stereo unspecified)?
**A.** lipid storage change, negative = inhibition: 9.56% (inactive); cell number change: -3.56%

**Q.** For COc1ccc(CCNC(=O)CSc2c[nH]c3ccccc23)cc1OC, which “lipid storage change, negative = inhibition” value is on record?
**A.** The value was -1.63% (inactive).

**Q.** What about the cell number change of the same compound?
**A.** Its cell number change is 5.06%.

**Q.** With Cc1ccc(C(NC(=O)N2CC(C)OC(C)C2)C(Cl)Cl)cc1F (stereo unspecified) as the compound, how does the “lipid storage change, negative = inhibition” value read?
**A.** Its value is -10.8% (inactive).

**Q.** What about the cell number change of the same compound?
**A.** Its cell number change is -1.54%.

**Q.** With COc1ccc(CNC(=O)CN2C(=O)NC3(CCCCCC3)C2=O)cc1OC as the compound, how does the “lipid storage change, negative = inhibition” value read?
**A.** The value was -22.1% (inactive).

**Q.** And the cell number change?
**A.** Its cell number change is -8.33%.

**Q.** With CCOC(=O)N1CCC(NC(=O)c2oc3c(F)cccc3c2C)CC1 as the compound, how does the “outcome” value read?
**A.** Its value is “inactive”.

**Q.** And the cell number change?
**A.** The cell number change was -4.45%.

**Q.** Which results are given for O=C(NCCOc1nc(N2CCCCC2)nc(N2CCCCC2)n1)Nc1ccccc1?
**A.** lipid storage change, negative = inhibition: -1.62% (inactive); cell number change: 0.327%

**Q.** Which results are given for CC(Oc1ccc(-c2nnco2)cc1)C(=O)N1CCOCC1 (stereo unspecified)?
**A.** outcome: inactive; cell number change: 6.36%

**Q.** Which Potency does the source give for COc1ccc(NS(=O)(=O)c2ccc(N3CCN(CCO)CC3)c([N+](=O)[O-])c2)cc1 here?
**A.** Its Potency is 10.3 µM (active).

**Q.** And the cell number change?
**A.** Its cell number change is -29.2%.

**Q.** Which results are given for O=C(NCc1ccc2c(c1)OCO2)c1ccc(Br)s1?
**A.** lipid storage change, negative = inhibition: 18.6% (inactive); cell number change: 15.1%

**Q.** What does the source list for O=C(CCC1CCCN(C(=O)c2ccc3c(c2)OCO3)C1)N1CCN(c2ccccn2)CC1 (stereo unspecified)?
**A.** lipid storage change, negative = inhibition: 17.9% (inactive); cell number change: -1.56%

**Q.** With Cc1cccc(OCC(=O)Nc2ccc(S(=O)(=O)Nc3cc(C)nc(C)n3)cc2)c1 as the compound, how does the “lipid storage change, negative = inhibition” value read?
**A.** The value was 1.01% (inactive).

**Q.** And the cell number change?
**A.** The cell number change was 13.6%.

**Q.** With CN1C/C(=C/c2cccnc2)C(=O)/C(=C/c2cccnc2)C1 as the compound, how does the Potency read?
**A.** Its Potency is 1.84 µM (active).

**Q.** And the cell number change?
**A.** Its cell number change is -16.3%.

**Q.** For CCSc1nnc(NC(=O)CSc2nnc(-c3c[nH]c4ccccc34)n2C)s1, which Potency is on record?
**A.** The Potency was 2.06 µM (active).

**Q.** What about the cell number change of the same compound?
**A.** The cell number change was -1.84%.

**Q.** For CN1CCN(C2CCN(Cc3ccc(O)c4ncccc34)CC2)CC1, which “lipid storage change, negative = inhibition” value is on record?
**A.** Its value is 9.86% (inactive).

**Q.** And the cell number change?
**A.** The cell number change was 8.98%.

**Q.** Which “outcome” value does the source give for CCOc1ccc(S(=O)(=O)NCc2csc(C)n2)cc1 here?
**A.** The value was “inactive”.

**Q.** Which results are given for COc1ccc(-c2csc3ncnc(N4CCN(c5ccc(OC)cc5)CC4)c23)cc1?
**A.** lipid storage change, negative = inhibition: -11.7% (inactive); cell number change: 11.5%

**Q.** Which results are given for CCOc1cc(/C=C2\SC(=Nc3ccc(F)cc3)N(c3ccc(F)cc3)C2=O)ccc1OCC(=O)O?
**A.** lipid storage change, negative = inhibition: 11.8% (inactive); cell number change: -5.36%

**Q.** Which “outcome” value does the source give for CCc1ccc(OCCn2ccnc2)cc1 here?
**A.** Its value is “inactive”.

**Q.** What about the cell number change of the same compound?
**A.** Its cell number change is -22.2%.

**Q.** For Cc1onc(C(=O)N2CCN(C(c3ccccc3)c3ccccc3)CC2)c1[N+](=O)[O-], which “lipid storage change, negative = inhibition” value is on record?
**A.** The value was 3.34% (inactive).

**Q.** And the cell number change?
**A.** Its cell number change is 3.65%.

**Q.** With Cc1cccn2c(=O)c3cc(C(=O)NCCC4=CCCCC4)n(C)c3nc12 as the compound, how does the Potency read?
**A.** The Potency was 18.4 µM (active).

**Q.** What about the cell number change of the same compound?
**A.** The cell number change was -17.7%.

**Q.** With S=C(NCC1CCCO1)Nc1ccccc1 (stereo unspecified) as the compound, how does the “lipid storage change, negative = inhibition” value read?
**A.** Its value is -17.6% (inactive).

**Q.** What about the cell number change of the same compound?
**A.** Its cell number change is -0.626%.

**Q.** For COc1cc(NC(=O)c2ccccc2Cl)ccc1NC(=O)c1cccs1, which “lipid storage change, negative = inhibition” value is on record?
**A.** The value was -3.53% (inactive).

**Q.** And the cell number change?
**A.** The cell number change was 16.4%.

**Q.** Which results are given for CCN(C(=O)c1ccc(NC(C)=O)cc1)c1ccccc1?
**A.** outcome: inactive; cell number change: -17%

**Q.** What does the source list for O=C(O)CCC(=O)Nc1ccc(S(=O)(=O)c2ccc(NC(=O)CCC(=O)O)cc2)cc1?
**A.** lipid storage change, negative = inhibition: 25% (inactive); cell number change: 14.2%

**Q.** Which “lipid storage change, negative = inhibition” value does the source give for O=C1NC2(CCCCCCC2)C(=O)N1Cc1ccc(F)cc1 here?
**A.** Its value is -10.4% (inactive).

**Q.** And the cell number change?
**A.** The cell number change was 7.12%.

**Q.** For Cc1ccc(-c2csc3ncnc(SCC(=O)c4ccc5c(c4)OCCO5)c23)cc1, which Potency is on record?
**A.** The Potency was 5.17 µM (active).

**Q.** And the cell number change?
**A.** The cell number change was -23.9%.

**Q.** For COc1ccc(NC(=S)Nc2ccccc2)cc1, which Potency is on record?
**A.** Its Potency is “inactive”.

**Q.** And the cell number change?
**A.** Its cell number change is 1.43% and -1.32%.

**Q.** For CC1CCCCC1NC(=O)COC(=O)Cc1ccc(Cl)cc1 (stereo unspecified), which “lipid storage change, negative = inhibition” value is on record?
**A.** The value was 4.08% (inactive).

**Q.** And the cell number change?
**A.** Its cell number change is -17.8%.

**Q.** For COc1cccc(-c2cc(C(=O)N3CCN(Cc4ccc5c(c4)OCO5)CC3)on2)c1, which “lipid storage change, negative = inhibition” value is on record?
**A.** The value was 7.57% (inactive).

**Q.** And the cell number change?
**A.** The cell number change was 17%.

**Q.** What does the source list for O=C(CSC1=NS(=O)(=O)c2cc(Cl)ccc2N1)Nc1ccccc1F?
**A.** outcome: inactive; cell number change: 0.0379%

**Q.** For COc1ccc(S(=O)(=O)N(C)CC(=O)N2CCCCCC2)cc1, which “lipid storage change, negative = inhibition” value is on record?
**A.** Its value is 9.93% (inactive).

**Q.** What about the cell number change of the same compound?
**A.** The cell number change was 7.92%.

**Q.** For O=C(COc1cc2oc(=O)c3c(c2cc1Cl)CCCC3)N1C[C@H]2C[C@@H](C1)c1cccc(=O)n1C2, which Potency is on record?
**A.** The Potency was 1.46 µM (active).

**Q.** And the cell number change?
**A.** The cell number change was 3.88%.

**Q.** For O=C(NNC(=O)c1ccc2ccccc2c1O)Nc1ccc(F)cc1, which “lipid storage change, negative = inhibition” value is on record?
**A.** Its value is -1.42% (inactive).

**Q.** And the cell number change?
**A.** Its cell number change is 22.7%.
